Among the data in PubChem BioAssay (Tox21) are Potency and outcome values, retold here.

A short description of experiment [1]: qHTS assay to test for compound auto fluorescence at 535 nm (green) in HEK293 cells (AID 720680). On the technique in general: qHTS replaces the single test concentration by a dilution series.
Experiment [2] can be described thus: qHTS assay to test for compound auto fluorescence at 460 nm (blue) in HEK293 cell free culture (AID 720681). A digest of the protocol: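 Compounds were added to cell-free DMEM with 10% FBS and fluorescence read directly. The blue channel used 405 nm excitation and 460 nm emission, with triamterene as the reference fluorophore.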
A short description of experiment [3]: qHTS assay to test for compound auto fluorescence at 535 nm (green) in HEK293 cell free culture (AID 720682). A digest of the protocol:
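Steps: dispense DMEM/10% FBS into empty wells; pin in compound or DMSO; measure fluorescence at 485/535 nm. Values are fluorescein equivalents.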

The nature of experiment [4]: qHTS assay to test for compound auto fluorescence at 590 nm (red) in HEK293 cell free culture (AID 720683). A digest of the protocol: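 Cell-free wells of DMEM with 10% FBS received compound, and intrinsic fluorescence was read at excitation/emission 540/590 nm. Values expressed as equivalence to Rose Bengal sodium.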
Experiment [5] in a line: qHTS assay to test for compound auto fluorescence at 590 nm (red) in HepG2 cell free culture (AID 720684). An outline of the steps: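 Rose Bengal sodium served as the reference for red signal. Test compounds were dispensed into serum-containing MEM (10% FBS) without cells, and plates were read at 540/590 nm.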
A short description of experiment [6]: qHTS assay to test for compound auto fluorescence at 535 nm (green) in HepG2 cell free culture (AID 720686).
The nature of experiment [7]: qHTS assay to test for compound auto fluorescence at 460 nm (blue) in HepG2 cells (AID 720687). A digest of the protocol:
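HepG2 cells in MEM with 10% FBS, attached overnight at 37 C, were exposed to compound or DMSO for 1 hr at 37 C, 5% CO2. Blue fluorescence was read at 405/460 nm, with triamterene as reference fluorophore.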

Experiment [8] deals with Glucocorticoid receptor (Homo sapiens) (UniProt P04150). Put plainly: qHTS assay to identify small molecule agonists of the glucocorticoid receptor (GR) signaling pathway (AID 720691; active means well fitted activation curve with a large enough effect in the signal ratio in the repeat runs, not every such curve was filed as active; inconclusive means weak or mixed curves, or effect the other way; inactive means no such curve, though single readings can be large or run the other way; the % refers to the signal ratio; further: potency means the concentration at half of the fitted maximal effect). As to conditions: GR-bla HeLa, beta-lactamase reporter ratio, 18 h; activation: at 62.4 µM (top of the series). A digest of the protocol:
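Measures GR pathway activation through a GRE-beta-lactamase reporter stably integrated in HeLa cells, with 18 h compound treatment at 37 C and fluorescence detection using a FRET substrate.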

A short description of experiment [9]: qHTS assay to identify small molecule antagonists of the glucocorticoid receptor (GR) signaling pathway - cell viability counter screen (AID 720693). Further: nearly all actives have a fitted effect of over 55% in size.
Experiment [10] is described as follows: qHTS assay for identifying genotoxic compounds that show differential cytotoxicity against isogenic chicken DT40 cell lines with known DNA damage response pathways - wild type cell line (AID 743012). Further: nearly all actives have a fitted effect of over 60% in size. An outline of the steps:
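Endpoint: CellTiter-Glo luminescence, 30 min RT. Cells: wild type DT40, 300/well. Exposure: compounds in DMSO, 40 h, 37 C/5% CO2, after ~0.5 h pre-incubation.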

Experiment [11] can be described thus: qHTS assay for identifying genotoxic compounds that show differential cytotoxicity against isogenic chicken DT40 cell lines with known DNA damage response pathways - Rev3 mutant cell line (AID 743014). Further: nearly all actives have a fitted effect of over 55% in size.
Experiment [12] in a line: qHTS assay for identifying genotoxic compounds that show differential cytotoxicity against isogenic chicken DT40 cell lines with known DNA damage response pathways - Rad54/Ku70 mutant cell line (AID 743015). Further: nearly all actives have a fitted effect of over 60% in size.
The nature of experiment [13]: qHTS assay to identify small molecule antagonists of the androgen receptor (AR) signaling pathway - cell viability counter screen (AID 743033; further: nearly all actives have a fitted effect of over 45% in size).
Experiment [14] in a line: qHTS assay to identify small molecule antagonists of the androgen receptor (AR) signaling pathway using the MDA cell line - cell viability counter screen (AID 743041; further: nearly all actives have a fitted effect of over 45% in size). An outline of the steps:
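Cytotoxicity counter screen: MDA-kb2 AR-luc cells, compound + R1881, 16 h, 37C, 0% CO2; CellTiter-Fluor added at 15.5 h, fluorescence read after 30 min.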

The nature of experiment [15]: qHTS assay to test for compound auto fluorescence at 460 nm (blue) in HepG2 cell free culture (AID 720685). An outline of the steps:
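Cell-free plates of MEM plus 10% FBS received 23 nL compound or DMSO vehicle; blue-channel (405/460 nm) intensity scored against triamterene as reference fluorophore.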

For experiment [16], the target named is Glucocorticoid receptor (Homo sapiens) (UniProt P04150). Put plainly: qHTS assay to identify small molecule antagonists of the glucocorticoid receptor (GR) signaling pathway (AID 720692; active means well fitted inhibition curve with a large enough effect in the signal ratio in the repeat runs, not every such curve was filed as active; inconclusive means weak or mixed curves, or effect the other way; inactive means no such curve, though single readings can be large or run the other way; the % refers to the signal ratio). A digest of the protocol: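 Tox21 10K library screened in concentration-response for blockade of dexamethasone (5 nM final)-induced GRE-bla reporter activity in HeLa cells; 18 h treatment, fluorescence read.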

Experiment [17] deals with Androgen receptor (Homo sapiens) (UniProt P10275). Put plainly: qHTS assay to identify small molecule antagonists of the androgen receptor (AR) signaling pathway (AID 743035; active means well fitted inhibition curve with a large enough effect in the signal ratio in the repeat runs, not every such curve was filed as active; inconclusive means weak or mixed curves, or effect the other way; inactive means no such curve, though single readings can be large or run the other way; the % refers to the signal ratio). An outline of the steps: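 R1881 agonist challenge of a HEK293 UAS-beta-lactamase AR reporter line in the presence of compound (16 h, 37C); signal taken as FRET fluorescence after 2 h with LiveBLAzer B/G substrate at room temperature.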

Experiment [18] shares this target. The experiment in a line: qHTS assay to identify small molecule agonists of the androgen receptor (AR) signaling pathway (AID 743036; active means well fitted activation curve with a large enough effect in the signal ratio in the repeat runs, with a control signal flat, not every such curve was filed as active; inconclusive means weak or mixed curves, or effect the other way; inactive means no such curve, though single readings can be large or run the other way; the % refers to the signal ratio). A digest of the protocol: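 Reporter line: GeneBLAzer AR-UAS-bla-GripTite (HEK293). Steps: plate cells, 4 h rest, add compounds, 16 h at 37C, add LiveBLAzer B/G substrate, 2 h at RT, read fluorescence.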
For experiment [19] the target is unchanged. The experiment in a line: qHTS assay to identify small molecule agonists of the androgen receptor (AR) signaling pathway using the MDA cell line (AID 743040; further: nearly all actives have a fitted effect of over 20% in size). An outline of the steps: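 Luciferase read-out, ONE-Glo, 30 min RT. Cells: MDA-kb2 AR-luc, MMTV promoter with AR and GR response elements. Compound exposure 16 h, 37C, 0% CO2, after 5 h pre-incubation. qHTS agonist mode.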

For experiment [20] the target is unchanged. Put plainly: qHTS assay to identify small molecule antagonists of the androgen receptor (AR) signaling pathway using the MDA cell line (AID 743042; further: nearly all actives have a fitted effect of over 55% in size). An outline of the steps:
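MDA-kb2 breast carcinoma cells carrying MMTV-luciferase (AR/GR responsive) were co-treated with compounds and the agonist R1881 for 16 h at 37C. Inhibition read as ONE-Glo luminescence; CellTiter-Fluor fluorescence measured in parallel for cytotoxicity.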

Activity calls are given as the source filed them. Unless noted, the call rests on the fitted dose curve; in most records, active means well fitted curve in the direction sought with a large enough effect in the repeat runs; inconclusive means weak or mixed curves; inactive means no such curve, though single readings can be large; an effect the other way counts as inactive or inconclusive.

Glucocorticoid receptor (Homo sapiens), sequence (P04150 whole entry, looked up): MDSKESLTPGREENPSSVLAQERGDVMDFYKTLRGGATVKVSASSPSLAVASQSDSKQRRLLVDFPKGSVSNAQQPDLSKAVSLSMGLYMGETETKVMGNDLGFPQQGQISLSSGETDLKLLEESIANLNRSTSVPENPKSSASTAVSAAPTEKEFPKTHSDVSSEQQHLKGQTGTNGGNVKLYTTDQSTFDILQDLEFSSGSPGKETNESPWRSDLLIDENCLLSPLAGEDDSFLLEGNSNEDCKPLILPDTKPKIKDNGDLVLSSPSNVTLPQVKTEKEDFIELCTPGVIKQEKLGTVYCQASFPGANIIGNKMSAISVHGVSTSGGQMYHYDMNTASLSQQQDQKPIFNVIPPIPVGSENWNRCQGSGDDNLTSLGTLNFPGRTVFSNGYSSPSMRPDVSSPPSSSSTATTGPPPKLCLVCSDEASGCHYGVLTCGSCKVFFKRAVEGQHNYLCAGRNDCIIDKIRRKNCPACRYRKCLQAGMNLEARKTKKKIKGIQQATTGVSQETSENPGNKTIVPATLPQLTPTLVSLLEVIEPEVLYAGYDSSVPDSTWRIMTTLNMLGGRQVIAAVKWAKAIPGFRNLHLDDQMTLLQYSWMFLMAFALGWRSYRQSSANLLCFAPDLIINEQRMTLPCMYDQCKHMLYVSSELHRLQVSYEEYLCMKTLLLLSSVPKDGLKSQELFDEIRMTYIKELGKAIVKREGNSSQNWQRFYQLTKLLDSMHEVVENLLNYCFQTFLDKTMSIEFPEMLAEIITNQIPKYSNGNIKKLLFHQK
Androgen receptor (Homo sapiens), sequence (P10275 whole entry, looked up): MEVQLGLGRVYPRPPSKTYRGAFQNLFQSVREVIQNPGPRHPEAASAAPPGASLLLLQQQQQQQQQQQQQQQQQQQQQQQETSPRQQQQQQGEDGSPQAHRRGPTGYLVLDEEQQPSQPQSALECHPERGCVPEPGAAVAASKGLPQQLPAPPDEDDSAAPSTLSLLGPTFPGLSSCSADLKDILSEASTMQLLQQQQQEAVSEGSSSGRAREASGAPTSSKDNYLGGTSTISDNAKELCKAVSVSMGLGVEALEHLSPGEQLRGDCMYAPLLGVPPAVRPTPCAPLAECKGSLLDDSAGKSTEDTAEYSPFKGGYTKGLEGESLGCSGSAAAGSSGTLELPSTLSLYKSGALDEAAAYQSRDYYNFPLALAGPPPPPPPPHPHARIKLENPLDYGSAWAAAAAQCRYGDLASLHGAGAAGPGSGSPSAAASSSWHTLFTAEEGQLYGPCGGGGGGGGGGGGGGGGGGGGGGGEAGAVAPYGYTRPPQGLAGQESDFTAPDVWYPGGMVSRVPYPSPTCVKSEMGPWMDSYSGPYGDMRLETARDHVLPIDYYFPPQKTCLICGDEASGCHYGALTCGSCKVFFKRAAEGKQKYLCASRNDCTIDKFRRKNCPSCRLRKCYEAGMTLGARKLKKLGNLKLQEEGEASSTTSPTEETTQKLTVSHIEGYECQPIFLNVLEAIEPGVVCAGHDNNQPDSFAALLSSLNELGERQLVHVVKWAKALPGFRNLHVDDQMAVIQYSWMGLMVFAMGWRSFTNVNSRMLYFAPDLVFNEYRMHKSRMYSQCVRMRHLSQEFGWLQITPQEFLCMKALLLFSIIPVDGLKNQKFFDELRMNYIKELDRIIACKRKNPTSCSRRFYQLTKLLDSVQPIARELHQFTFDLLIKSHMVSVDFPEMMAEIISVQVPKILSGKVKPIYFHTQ

On to `CO/N=C(\C(=O)N[C@@H]1C(=O)N2C(C(=O)O)=CCS[C@H]12)c1csc(N)n1`, for which the Potency result in experiment [1], in experiment [2], in experiment [3], in experiment [4], in [5] and in [6] was “inactive” each time. Moreover, the Potency entry in [8], in experiment [9], in experiment [10], in experiment [11], in experiment [12] and in [13] was “inactive” throughout. In addition, in [14], the Potency entry is “inactive”. The compound was classed as inactive in experiment [7].
In the case of `C[C@]12CCC(=O)C=C1CC[C@@H]1[C@@H]2[C@@H](O)C[C@@]2(C)[C@H]1CC[C@]2(O)C(=O)COP(=O)(O)O`, the Potency entry in experiment [1], in experiment [2], in [3], in [4], in [5] and in [6] was “inactive” throughout. For the same compound, the Potency entry in experiment [9], in experiment [10], in experiment [12], in experiment [13] and in experiment [14] was “inactive” in each case. Besides, in experiment [7], the call was inactive. The Potency in experiment [8] was 0.674 µM [inconclusive] (active).
For the compound `CC(=O)N[C@@H](CC(=O)N[C@@H](CCC(=O)O)C(=O)O)C(=O)O`, the Potency entry in [1], in experiment [2], in [3], in experiment [4], in experiment [5] and in [9] was “inactive” in each case. Further, the Potency result in experiment [10], in experiment [11], in experiment [12], in experiment [13] and in experiment [14] was “inactive” throughout. The compound was called inactive in experiment [15] and in experiment [7].
In the case of `C[N+]1(C)[C@@H]2CC(OC(=O)C(O)(c3cccs3)c3cccs3)C[C@H]1[C@@H]1O[C@@H]12` (stereo partly specified), the Potency result in experiment [1], in experiment [2], in experiment [3], in [4], in [5] and in [6] was “inactive” each time. Besides, the Potency result in experiment [16], in [9], in experiment [11], in experiment [12] and in experiment [14] was “inactive” each time. The call in experiment [7] was inactive.
Consider `CN1c2cc(O)c(N=NC(N)=O)cc2CC1S(=O)(=O)O` (stereo unspecified), for which the Potency entry in experiment [1], in experiment [2], in experiment [3], in experiment [4], in experiment [5] and in experiment [6] was “inactive” throughout. Moreover, the Potency entry in experiment [9], in [10], in experiment [12], in experiment [13] and in experiment [14] was “inactive” throughout. In [7], the compound was classed as inactive.
Turning to `CC(C)[C@H](N)C(=O)OCC(CO)OCn1cnc2c(=O)[nH]c(N)nc21` (stereo partly specified), the Potency result in experiment [1], in [2], in experiment [3], in experiment [4], in experiment [5] and in [6] was “inactive” each time. The Potency entry in experiment [8], in [16], in [9], in experiment [10], in [11] and in experiment [13] was “inactive” throughout. Also, the Potency result in [14] is “inactive”. The result in experiment [7] was inactive.
Consider `CCC(CN)CC(C)CCNCC(O)CNCC(C)CC(CC)CN` (stereo unspecified), for which the Potency result in experiment [1], in experiment [2], in [3], in experiment [4], in [5] and in experiment [8] was “inactive” in each case. Further, the Potency result in [16], in experiment [9], in experiment [10], in experiment [11], in experiment [12] and in experiment [13] was “inactive” in each case. For the same compound, the Potency result in experiment [17], in [18], in experiment [19], in experiment [14] and in experiment [20] was “inactive” in each case. In addition, the call in [15] was inactive.
